From PubChem BioAssay
The list is not random: actives were taken first. Their share in the collection is about 19%.
HT1080-NT tox – kills 2HG-producing HT-1080-NT fibrosarcoma cells; HT-1080-NT fibrosarcoma viability, CellTiter-Glo ATP luminescence, 48 h; Potency, µM (titrated, usually from 46.1 µM), hits mostly cytotoxic; hit rate 1.6% among 360,000; AID 686970;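 note: NT is the 2HG producing partner of a matched IDH1 knockdown line; nearly all actives have a fitted effect of over 55% in size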
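Luminescent CellTiter-Glo readout after 48 hours of compound exposure at 37 degrees C defined viability of HT-1080-NT cells. Activity was normalized to DMSO wells and cell-free media wells; concentration-response curves were fitted and assigned curve classes.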
KB-V1 MDR tox – kills drug-selected multidrug resistant KB-V1 cells; KB-V1 MDR cells viability, CellTiter-Glo, 72 h; hit rate 3.4% among 400,000; AID 1347076; Potency, µM (top dose mostly 46.1 µM), usual class: cytotoxic; note: nearly all actives have a fitted effect of over 60% in size
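Readout: CellTiter-Glo luminescence, 10 min after addition. Cells: KB-V1 MDR subline, 72 h at 37 degrees C with compound. Analysis: corrected, normalized data fitted to concentration-effect curves.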
KB-3-1 cytotox – KB-3-1 parental cell cytotoxicity; KB-3-1 viability, CellTiter-Glo ATP luminescence, 72 h; Potency, µM (highest dose often 46.1 µM), usual class: cytotoxic; hit rate 1.4% among 400,000; AID 1347075; note: nearly all actives have a fitted effect of over 60% in size
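Using CellTiter-Glo luminescence, growth of non-resistant KB-3-1 adenocarcinoma cells is assessed 72 h after pin-tool compound addition at 37 °C. Normalized responses across the concentration series yield fitted curves.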
DT40 TDP1 CPT – growth inhibition of DT40 Tdp1-/-;hTDP1 cells with camptothecin (screen for TDP1 inhibitors); hit rate 12% among 420,000; Potency, µM (series often up to 46.2 µM), hits mostly inhibitors; chicken DT40 Tdp1-/-;hTDP1 cells + 20 nM CPT, ATP luminescence, 48 h; note: nearly all actives have a fitted effect of over 55% in size
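Chicken DT40 Tdp1-/- cells complemented with human TDP1, 400 cells/well, exposed to compounds plus 20 nM camptothecin for at least 48 h at 37 C; viability read as ATP content by CellTiter-Glo luminescence.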
DT40 TDP1 no CPT – qHTS for Inhibitors of human tyrosyl-DNA phosphodiesterase 1 (TDP1): qHTS in cells in absence of CPT | DT40 Tdp1-/- hTDP1 cells, no CPT, ATP luminescence, 48 h | Potency, µM (doses to about 46.2 µM), usual class: inhibitors | hit rate 15% among 420,000; note: nearly all actives have a fitted effect of over 55% in size
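Stably hTDP1-transfected Tdp1-null chicken DT40 cells were treated with library compounds minus camptothecin and grown for at least 48 hr at 37 °C, after which cellular ATP was quantified by luminescence.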
HT1080 IDH1KD tx – kills HT-1080 cells with IDH1 knockdown; HT-1080 IDH1 knockdown viability, ATP luminescence, 48 h; hit rate 2% among 360,000; Potency, µM (series often up to 46.1 µM), actives largely listed as cytotoxic
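Cytotoxicity counter-line: IDH1KD HT-1080, 48 h, CellTiter-Glo. Curves classed by r2, magnitude and activity.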
Large screens that a line does not name were inactive. Calls come from the whole dose curve; as a rule, active = well fitted curve in the direction sought with a large enough effect; inconclusive = small, poorly fitted or top-dose-only effect, or another doubt; inactive = no such curve, though single readings can be large; an effect the other way counts as inactive or inconclusive.

COc1c(Cl)cc(C(=O)N(Cc2ccc(C)o2)C2CCS(=O)(=O)C2)cc1Cl (stereo not drawn)	DT40 TDP1 CPT inconclusive, DT40 TDP1 no CPT 23µM (no result: HT1080-NT tox, HT1080 IDH1KD tx)
Cc1ccc2[nH]c(O)c(N=NC(=O)C3CC3c3ccccc3)c2c1Br (stereo not drawn)	KB-V1 MDR tox inconclusive, DT40 TDP1 CPT 20.6µM, DT40 TDP1 no CPT 23.1µM
COc1cc(C(O)c2nc(-c3ccc(C)c(C)c3)cs2)ccc1F (stereo not drawn)	HT1080-NT tox inconclusive, DT40 TDP1 CPT inconclusive, DT40 TDP1 no CPT inconclusive, HT1080 IDH1KD tx inconclusive
COc1ccc(C(=O)OCn2nnc3ccccc3c2=O)cc1[N+](=O)[O-]	none
CCOC(=O)N1CCN(c2c(N3CCc4ccccc4C3)c(=O)c2=O)CC1	DT40 TDP1 CPT inconclusive
CC(C)CC1Nc2ccc(C(=O)NCCCN3CCOCC3)cc2NC1=O (stereo not drawn)	KB-3-1 cytotox inconclusive, DT40 TDP1 CPT 25.9µM, DT40 TDP1 no CPT 16.4µM
COc1cccc(Cn2cc(-c3cccc(C(F)(F)F)c3)nn2)c1	KB-V1 MDR tox inconclusive, DT40 TDP1 CPT inconclusive, DT40 TDP1 no CPT inconclusive
COc1ccc(N(CC(=O)NCc2cccs2)S(=O)(=O)c2c(C)n[nH]c2C)cc1	none
Cc1cc(C)nc(Oc2ccc(Br)cc2)n1	none
Cc1ccc(N2C(=O)C3C4C=CC(CC4)C3C2=O)cc1[N+](=O)[O-] (stereo not drawn)	none
Cc1nc(NC(=O)c2ccccc2)sc1-c1cc(C(=O)N2CCOCC2)nn1Cc1ccccc1	DT40 TDP1 CPT 21µM
CCCc1nc2c(C)cc(Br)cn2c1Cc1ccccc1	HT1080-NT tox inconclusive, DT40 TDP1 CPT inconclusive, DT40 TDP1 no CPT inconclusive, HT1080 IDH1KD tx inconclusive
Cc1ccc(Cc2c(C(C)(C)C)nc3ccc(Br)cn23)cc1	DT40 TDP1 CPT inconclusive, DT40 TDP1 no CPT inconclusive
CCCn1nc(NC(=O)C2CCCO2)c2cc3cccc(C)c3nc21 (stereo not drawn)	DT40 TDP1 no CPT 15µM
CCCCC(=O)N(C)c1c(C)nc2ccc(C(=O)Nc3cccc(OC)c3)cn12	none
S=c1[nH]c2ccc(Cc3ccc4[nH]c(=S)[nH]c4c3)cc2[nH]1	HT1080-NT tox inconclusive, KB-V1 MDR tox inconclusive
O=C1CCN(Cc2ccccc2)CCN1CCOc1ccccc1	KB-V1 MDR tox inconclusive, KB-3-1 cytotox inconclusive, DT40 TDP1 CPT 21µM, DT40 TDP1 no CPT 16µM
CC(C)CC(=O)N1CCN(Cc2ccc(C(F)(F)F)cc2)CC1	DT40 TDP1 CPT inconclusive, DT40 TDP1 no CPT inconclusive
CCN(CC)c1ccc(/C=C(\C#N)c2ccccn2)cc1	HT1080-NT tox inconclusive, KB-V1 MDR tox inconclusive, KB-3-1 cytotox inconclusive, DT40 TDP1 CPT 2.6µM, DT40 TDP1 no CPT 2.6µM, HT1080 IDH1KD tx inconclusive
CC(=O)Nc1ccc([N+](=O)[O-])c(CS(=O)(=O)c2ccc(C)cc2)c1[N+](=O)[O-]	DT40 TDP1 CPT inconclusive, DT40 TDP1 no CPT 23µM
CCOC(=O)c1ccc2nc(C)c(CC)c(Cl)c2c1	KB-V1 MDR tox inconclusive
CC1=NOC(=O)/C1=C\c1ccc2c(c1)OCO2	KB-V1 MDR tox inconclusive, DT40 TDP1 CPT inconclusive, DT40 TDP1 no CPT 15µM
COc1ccc(COc2cccc3ccc(C)nc23)cc1F	KB-V1 MDR tox inconclusive
CCCCCNC(=O)C(c1ccc(-c2ccccc2)cc1)n1c(=O)c(-c2ccccc2)nc2ccccc21 (stereo not drawn)	DT40 TDP1 CPT inconclusive, DT40 TDP1 no CPT inconclusive
COc1ccccc1-c1nc(C#N)c(NCc2ccc(F)cc2)o1	DT40 TDP1 no CPT inconclusive
C=CC(=O)N=c1sc2ccccc2n1-c1ccccc1	HT1080-NT tox 13µM, KB-V1 MDR tox 7.3µM, KB-3-1 cytotox 15µM, DT40 TDP1 CPT 2.6µM, DT40 TDP1 no CPT 2.6µM, HT1080 IDH1KD tx 10µM
COc1cc(F)ccc1-c1csc(C(O)(c2ccccc2)C(F)(F)F)n1 (stereo not drawn)	HT1080-NT tox inconclusive, DT40 TDP1 CPT 23µM, DT40 TDP1 no CPT 15µM
Cc1ccc2nc(N(Cc3cccnc3)C(=O)CCS(=O)(=O)c3ccccc3)sc2c1	DT40 TDP1 CPT inconclusive, DT40 TDP1 no CPT 16µM (no result: HT1080-NT tox, KB-V1 MDR tox, KB-3-1 cytotox, HT1080 IDH1KD tx)
CC(=O)NCCc1nc2ccccc2n1CCCCOc1ccccc1	DT40 TDP1 CPT inconclusive, DT40 TDP1 no CPT 13µM
COc1ccc(-n2c(=O)c3ccc(C(=O)NCc4ccc(C)cc4)cc3n(CC(=O)Nc3ccc(F)cc3)c2=O)cc1	none (no result: HT1080-NT tox, HT1080 IDH1KD tx)
Cc1cc(C)nc(NC2=NCCN2C(=O)NC2CCCCC2)n1	DT40 TDP1 CPT inconclusive, DT40 TDP1 no CPT 16µM
O=C(OCCN=C1NS(=O)(=O)c2ccccc21)c1ccco1	none
COc1ccc(NC(=O)CCc2nnc3n(C)c(=O)c4sccc4n23)cc1Cl	none (no result: HT1080-NT tox, HT1080 IDH1KD tx)
COC(=O)c1ccc(-c2cc(CC3(C(=O)OC)CCN(C(=O)OC(C)(C)C)CC3)on2)cc1	DT40 TDP1 CPT 23.1µM, DT40 TDP1 no CPT inconclusive
O=c1[nH]c(-c2ccccc2)nc(-c2ccccc2)c1Cl	none
CCOc1ccc(OCC)c(S(=O)(=O)N2CCCCC2C)c1 (stereo not drawn)	DT40 TDP1 CPT 23µM, DT40 TDP1 no CPT inconclusive
O=S(=O)(Nc1cnc2ccccc2c1)N1CCCCCC1	DT40 TDP1 CPT 21µM, DT40 TDP1 no CPT 13µM
c1ccc(CCn2nnnc2C(c2cccnc2)N2CCN(c3nc4ccccc4s3)CC2)cc1 (stereo not drawn)	KB-V1 MDR tox inconclusive, DT40 TDP1 CPT 18µM, DT40 TDP1 no CPT 11µM
COc1ccc(Br)cc1CN1CCCCCCC1	none
O=c1c(C(c2ccccc2)c2c(O)nc3n(c2=O)CCS3)c(O)nc2n1CCS2	KB-V1 MDR tox inconclusive
CCn1cc(C(=O)NCCCN(CC(C)C)CC(C)C)c(=O)c2cc(S(=O)(=O)N3CCc4ccccc4C3)ccc21	KB-V1 MDR tox inconclusive (no result: HT1080-NT tox, HT1080 IDH1KD tx)
O=C(Nc1cc(Cl)cc2c1-c1ccc(Cl)cc1C2O)C(Cl)Cl (stereo not drawn)	KB-V1 MDR tox 18µM, KB-3-1 cytotox inconclusive, DT40 TDP1 CPT 23µM, DT40 TDP1 no CPT inconclusive
O=C(COc1c(Br)cc(Br)c2cccnc12)Nc1ccccc1F	DT40 TDP1 CPT inconclusive, DT40 TDP1 no CPT 18µM
c1ccc(-c2nc(-c3cnc4ccccc4n3)cs2)cc1	KB-3-1 cytotox inconclusive (no result: HT1080-NT tox, HT1080 IDH1KD tx)
COC(=O)c1ccc(OCC2c3cc(OC)c(OC)cc3CCN2C(=O)c2ccccc2F)cc1 (stereo not drawn)	DT40 TDP1 CPT inconclusive, DT40 TDP1 no CPT 18.4µM (no result: HT1080-NT tox, HT1080 IDH1KD tx)
O=C1NC(=O)C2(CCCCCCCCCCC2)N1	none
